Measured values as given in paper PMC7862700, “An all-to-all approach to the identification of sequence-specific readers for epigenetic DNA modifications on cytosine”.

Columns and labels:
Experiment in all cases: DAPPL (digital affinity profiling via proximity ligation, sequencing); 10 mM Tris-HCl pH 7.5, 50 mM NaCl, 1 mM DTT, 4% glycerol, room temperature, 30 min; GST-TFs on glutathione beads, 16-mer random dsDNA library, 0.1% formaldehyde crosslink after washing; high values mean tight binding
Conditions in all cases: protein: recombinant; tags: N-terminal GST; dsDNA, one strand shown
FLI1 = biological target: T1, FLI1 (Homo sapiens, UniProt Q01543 1-452)
T1 sequence: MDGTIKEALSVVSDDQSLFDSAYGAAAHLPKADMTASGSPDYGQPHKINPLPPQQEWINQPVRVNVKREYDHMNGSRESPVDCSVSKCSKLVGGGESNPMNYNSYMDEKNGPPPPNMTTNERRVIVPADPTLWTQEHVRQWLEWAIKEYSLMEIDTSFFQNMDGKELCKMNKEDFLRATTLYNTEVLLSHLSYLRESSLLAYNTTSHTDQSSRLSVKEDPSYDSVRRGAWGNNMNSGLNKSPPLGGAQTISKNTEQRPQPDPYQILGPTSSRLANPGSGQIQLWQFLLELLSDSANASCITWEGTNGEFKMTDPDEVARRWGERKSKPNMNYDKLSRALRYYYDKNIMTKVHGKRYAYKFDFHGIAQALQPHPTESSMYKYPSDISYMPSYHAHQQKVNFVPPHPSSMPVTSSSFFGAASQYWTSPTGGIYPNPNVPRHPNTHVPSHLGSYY
How it was run: (§1)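 Binding signal is defined as a hexamer's read frequency for one factor over its frequency for the tag-only sample. To obtain reads, GST-fused human transcription factors were expressed in yeast, captured on glutathione beads, barcoded with DNA and pooled with that sample. Pools met 200 nmole of a 16-mer random double-stranded DNA library in Tris/NaCl/DTT/glycerol buffer for 30 min at room temperature before washing, 0.1% formaldehyde crosslinking, proximity ligation (BsaI/T4 ligase, 1 h, 37 °C), PCR and Illumina NextSeq500 sequencing.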

ELK1 = biological target: T2, ELK1 (Homo sapiens, UniProt P19419 1-428)
T2 sequence: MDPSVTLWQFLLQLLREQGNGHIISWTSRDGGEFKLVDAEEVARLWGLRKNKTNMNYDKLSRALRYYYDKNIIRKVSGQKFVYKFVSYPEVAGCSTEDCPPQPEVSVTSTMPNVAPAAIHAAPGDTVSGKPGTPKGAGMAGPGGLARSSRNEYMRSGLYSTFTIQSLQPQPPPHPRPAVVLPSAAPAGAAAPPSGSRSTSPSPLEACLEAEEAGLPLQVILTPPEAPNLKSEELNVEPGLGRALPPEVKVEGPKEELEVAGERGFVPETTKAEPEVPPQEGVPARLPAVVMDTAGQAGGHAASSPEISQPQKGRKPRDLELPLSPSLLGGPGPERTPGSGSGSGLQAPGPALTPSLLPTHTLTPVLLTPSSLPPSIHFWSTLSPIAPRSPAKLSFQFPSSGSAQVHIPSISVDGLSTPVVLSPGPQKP
How it was run: as §1

GABPA = biological target: T3, GABPA (Homo sapiens, UniProt Q06546 1-454)
T3 sequence: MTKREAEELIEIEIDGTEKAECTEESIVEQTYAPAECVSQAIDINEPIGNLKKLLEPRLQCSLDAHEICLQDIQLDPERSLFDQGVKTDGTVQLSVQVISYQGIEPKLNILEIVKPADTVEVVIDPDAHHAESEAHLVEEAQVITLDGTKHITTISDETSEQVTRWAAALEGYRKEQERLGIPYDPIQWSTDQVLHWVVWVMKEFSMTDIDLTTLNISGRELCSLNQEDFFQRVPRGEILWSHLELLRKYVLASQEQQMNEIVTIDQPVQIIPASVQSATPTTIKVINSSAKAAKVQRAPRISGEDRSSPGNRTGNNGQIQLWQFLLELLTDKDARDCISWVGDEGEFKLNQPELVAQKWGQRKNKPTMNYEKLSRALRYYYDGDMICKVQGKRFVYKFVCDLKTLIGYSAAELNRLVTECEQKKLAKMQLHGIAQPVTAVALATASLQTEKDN
How it was run: as §1

ELF1 = ELF1 (Homo sapiens, UniProt P32519 1-619)
How it was run: as §1

SPI1 = SPI1 (Homo sapiens, UniProt P17947 1-270)
How it was run: as §1

SPIB = SPIB (Homo sapiens, UniProt Q01892 1-262)
How it was run: as §1

ELK3 = biological target: T4, ELK3 (Homo sapiens, UniProt P41970 1-407)
T4 sequence: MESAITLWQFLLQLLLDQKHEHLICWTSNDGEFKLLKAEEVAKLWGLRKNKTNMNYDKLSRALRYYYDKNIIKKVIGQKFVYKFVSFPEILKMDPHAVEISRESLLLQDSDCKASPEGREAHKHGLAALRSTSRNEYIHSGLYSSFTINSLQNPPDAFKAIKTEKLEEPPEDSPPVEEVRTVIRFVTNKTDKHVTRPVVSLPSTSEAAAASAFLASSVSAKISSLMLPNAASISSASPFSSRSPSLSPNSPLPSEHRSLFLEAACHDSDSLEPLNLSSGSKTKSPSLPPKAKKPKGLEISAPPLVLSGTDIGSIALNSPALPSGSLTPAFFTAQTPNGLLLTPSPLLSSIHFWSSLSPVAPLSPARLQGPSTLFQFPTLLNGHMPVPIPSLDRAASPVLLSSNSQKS
How it was run: as §1

FEV = biological target: T5, FEV (Homo sapiens, UniProt Q99581 1-238)
T5 sequence: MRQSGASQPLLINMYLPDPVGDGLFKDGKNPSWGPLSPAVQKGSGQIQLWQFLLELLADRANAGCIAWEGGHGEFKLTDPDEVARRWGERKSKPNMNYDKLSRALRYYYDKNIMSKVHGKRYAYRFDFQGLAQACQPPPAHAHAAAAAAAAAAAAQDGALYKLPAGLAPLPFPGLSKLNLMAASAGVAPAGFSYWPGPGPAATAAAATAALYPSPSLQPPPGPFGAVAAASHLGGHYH
How it was run: as §1

ETV5 = ETV5 (Homo sapiens, UniProt P41161 1-510)
How it was run: as §1

ELF4 = ELF4 (Homo sapiens, UniProt Q99607 1-663)
How it was run: as §1

ETV1 = ETV1 (Homo sapiens, UniProt P50549 1-477)
How it was run: as §1

ERF = biological target: T6, ERF (Homo sapiens, UniProt P50548 1-548)
T6 sequence: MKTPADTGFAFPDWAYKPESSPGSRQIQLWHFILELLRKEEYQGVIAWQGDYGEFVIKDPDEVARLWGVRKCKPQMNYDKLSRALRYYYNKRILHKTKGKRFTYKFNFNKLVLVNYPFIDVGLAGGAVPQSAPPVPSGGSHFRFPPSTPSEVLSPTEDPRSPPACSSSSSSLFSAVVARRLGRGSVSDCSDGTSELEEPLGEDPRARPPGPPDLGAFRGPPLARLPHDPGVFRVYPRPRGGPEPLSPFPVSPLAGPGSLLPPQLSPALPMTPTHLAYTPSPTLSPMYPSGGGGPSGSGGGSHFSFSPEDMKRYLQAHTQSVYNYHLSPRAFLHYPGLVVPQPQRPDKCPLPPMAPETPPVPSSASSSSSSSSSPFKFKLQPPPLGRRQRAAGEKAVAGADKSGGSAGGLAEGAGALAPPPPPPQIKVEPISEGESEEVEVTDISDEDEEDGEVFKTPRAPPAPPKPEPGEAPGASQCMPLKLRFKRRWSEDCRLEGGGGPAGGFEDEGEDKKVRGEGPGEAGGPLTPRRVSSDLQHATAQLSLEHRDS
How it was run: as §1

ETV3L = biological target: T7, ETV3L (Homo sapiens, UniProt Q6ZN32 1-361)
T7 sequence: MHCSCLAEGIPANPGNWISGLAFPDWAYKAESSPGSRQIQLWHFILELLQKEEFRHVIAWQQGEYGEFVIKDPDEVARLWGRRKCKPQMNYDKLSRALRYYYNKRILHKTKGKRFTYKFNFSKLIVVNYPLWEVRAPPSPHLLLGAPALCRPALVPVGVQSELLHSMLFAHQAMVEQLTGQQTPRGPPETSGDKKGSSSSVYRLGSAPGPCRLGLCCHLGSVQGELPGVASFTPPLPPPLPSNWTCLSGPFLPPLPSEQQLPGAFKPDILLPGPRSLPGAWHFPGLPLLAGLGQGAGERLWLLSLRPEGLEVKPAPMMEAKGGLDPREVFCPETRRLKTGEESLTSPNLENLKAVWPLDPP
How it was run: as §1

ETS2 = biological target: T8, ETS2 (Homo sapiens, UniProt P15036 1-469)
T8 sequence: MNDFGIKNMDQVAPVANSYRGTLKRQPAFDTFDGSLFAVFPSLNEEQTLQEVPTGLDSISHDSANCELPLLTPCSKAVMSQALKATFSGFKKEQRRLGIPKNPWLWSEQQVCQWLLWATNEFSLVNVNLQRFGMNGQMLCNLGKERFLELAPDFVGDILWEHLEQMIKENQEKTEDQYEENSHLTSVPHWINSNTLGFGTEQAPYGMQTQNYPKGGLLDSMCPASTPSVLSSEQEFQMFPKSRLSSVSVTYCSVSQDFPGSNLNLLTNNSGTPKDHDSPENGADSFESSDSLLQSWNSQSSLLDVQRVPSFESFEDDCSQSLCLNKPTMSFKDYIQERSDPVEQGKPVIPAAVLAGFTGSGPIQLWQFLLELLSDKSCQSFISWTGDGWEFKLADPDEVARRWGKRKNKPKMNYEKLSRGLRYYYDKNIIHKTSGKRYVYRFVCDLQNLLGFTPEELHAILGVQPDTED
How it was run: as §1

SPDEF = biological target: T9, SPDEF (Homo sapiens, UniProt O95238 1-335)
T9 sequence: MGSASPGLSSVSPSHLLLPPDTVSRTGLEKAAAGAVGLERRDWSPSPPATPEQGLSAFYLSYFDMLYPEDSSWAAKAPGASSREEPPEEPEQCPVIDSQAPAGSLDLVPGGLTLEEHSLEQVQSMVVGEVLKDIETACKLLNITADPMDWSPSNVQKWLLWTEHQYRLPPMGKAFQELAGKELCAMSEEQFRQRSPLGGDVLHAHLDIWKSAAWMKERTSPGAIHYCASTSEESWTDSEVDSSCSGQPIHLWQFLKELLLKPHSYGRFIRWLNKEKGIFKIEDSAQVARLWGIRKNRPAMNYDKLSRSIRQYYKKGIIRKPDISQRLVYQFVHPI
How it was run: as §1

ETV6 = ETV6 (Homo sapiens, UniProt P41212 1-452)
How it was run: as §1

Chain of ETV1 (P50549 whole entry): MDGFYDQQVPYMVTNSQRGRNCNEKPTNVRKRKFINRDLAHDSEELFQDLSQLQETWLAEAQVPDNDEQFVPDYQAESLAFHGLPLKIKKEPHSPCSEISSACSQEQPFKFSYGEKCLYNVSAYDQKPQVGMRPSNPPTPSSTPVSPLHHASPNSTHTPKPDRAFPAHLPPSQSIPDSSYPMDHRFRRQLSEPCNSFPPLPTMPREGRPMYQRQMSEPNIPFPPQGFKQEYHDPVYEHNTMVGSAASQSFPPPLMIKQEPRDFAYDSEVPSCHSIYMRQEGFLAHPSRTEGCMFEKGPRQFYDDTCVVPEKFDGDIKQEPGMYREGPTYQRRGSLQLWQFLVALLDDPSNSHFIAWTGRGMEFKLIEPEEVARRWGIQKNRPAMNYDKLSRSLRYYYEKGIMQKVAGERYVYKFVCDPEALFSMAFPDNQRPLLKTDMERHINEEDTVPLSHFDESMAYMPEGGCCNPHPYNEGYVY
Chain of SPIB (Q01892 whole entry): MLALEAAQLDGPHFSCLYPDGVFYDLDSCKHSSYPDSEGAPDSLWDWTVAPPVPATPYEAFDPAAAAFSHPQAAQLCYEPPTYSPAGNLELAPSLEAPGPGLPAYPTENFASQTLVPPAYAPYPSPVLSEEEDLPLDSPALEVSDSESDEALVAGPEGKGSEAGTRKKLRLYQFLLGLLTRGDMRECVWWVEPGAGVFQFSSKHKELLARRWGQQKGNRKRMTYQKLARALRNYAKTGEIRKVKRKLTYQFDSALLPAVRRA
Chain of ELF4 (Q99607 whole entry): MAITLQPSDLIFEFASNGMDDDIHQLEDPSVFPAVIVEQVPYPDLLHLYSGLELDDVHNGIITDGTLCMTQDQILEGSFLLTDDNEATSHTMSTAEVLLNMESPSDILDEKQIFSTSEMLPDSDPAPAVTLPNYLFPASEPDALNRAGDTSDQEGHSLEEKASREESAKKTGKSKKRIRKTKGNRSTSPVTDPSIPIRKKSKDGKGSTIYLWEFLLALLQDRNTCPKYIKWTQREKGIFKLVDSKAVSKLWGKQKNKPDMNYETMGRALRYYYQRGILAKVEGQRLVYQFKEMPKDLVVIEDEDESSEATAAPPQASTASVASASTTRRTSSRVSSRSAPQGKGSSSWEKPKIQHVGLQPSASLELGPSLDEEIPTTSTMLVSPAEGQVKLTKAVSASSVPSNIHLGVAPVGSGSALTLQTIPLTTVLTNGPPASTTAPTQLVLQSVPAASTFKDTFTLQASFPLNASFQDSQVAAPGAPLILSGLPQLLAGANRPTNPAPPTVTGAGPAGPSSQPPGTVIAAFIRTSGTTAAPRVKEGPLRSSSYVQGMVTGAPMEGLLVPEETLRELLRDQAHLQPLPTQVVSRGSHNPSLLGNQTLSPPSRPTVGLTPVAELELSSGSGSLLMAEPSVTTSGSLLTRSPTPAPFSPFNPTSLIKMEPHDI
Chain of ETV5 (P41161 whole entry): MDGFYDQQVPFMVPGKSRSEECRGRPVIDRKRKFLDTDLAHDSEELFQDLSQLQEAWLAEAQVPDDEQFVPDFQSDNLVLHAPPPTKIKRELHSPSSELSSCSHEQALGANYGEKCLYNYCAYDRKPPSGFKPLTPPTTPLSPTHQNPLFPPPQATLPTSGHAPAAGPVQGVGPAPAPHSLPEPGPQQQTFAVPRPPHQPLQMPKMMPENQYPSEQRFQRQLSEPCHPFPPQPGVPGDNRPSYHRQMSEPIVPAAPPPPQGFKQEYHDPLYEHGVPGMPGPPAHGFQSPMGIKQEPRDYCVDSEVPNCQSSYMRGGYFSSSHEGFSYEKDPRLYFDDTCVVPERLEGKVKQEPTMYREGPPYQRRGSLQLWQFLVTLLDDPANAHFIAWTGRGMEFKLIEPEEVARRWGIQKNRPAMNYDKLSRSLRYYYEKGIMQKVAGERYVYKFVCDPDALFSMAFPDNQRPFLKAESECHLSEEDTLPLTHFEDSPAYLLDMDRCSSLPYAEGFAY
Chain of ELF1 (P32519 whole entry): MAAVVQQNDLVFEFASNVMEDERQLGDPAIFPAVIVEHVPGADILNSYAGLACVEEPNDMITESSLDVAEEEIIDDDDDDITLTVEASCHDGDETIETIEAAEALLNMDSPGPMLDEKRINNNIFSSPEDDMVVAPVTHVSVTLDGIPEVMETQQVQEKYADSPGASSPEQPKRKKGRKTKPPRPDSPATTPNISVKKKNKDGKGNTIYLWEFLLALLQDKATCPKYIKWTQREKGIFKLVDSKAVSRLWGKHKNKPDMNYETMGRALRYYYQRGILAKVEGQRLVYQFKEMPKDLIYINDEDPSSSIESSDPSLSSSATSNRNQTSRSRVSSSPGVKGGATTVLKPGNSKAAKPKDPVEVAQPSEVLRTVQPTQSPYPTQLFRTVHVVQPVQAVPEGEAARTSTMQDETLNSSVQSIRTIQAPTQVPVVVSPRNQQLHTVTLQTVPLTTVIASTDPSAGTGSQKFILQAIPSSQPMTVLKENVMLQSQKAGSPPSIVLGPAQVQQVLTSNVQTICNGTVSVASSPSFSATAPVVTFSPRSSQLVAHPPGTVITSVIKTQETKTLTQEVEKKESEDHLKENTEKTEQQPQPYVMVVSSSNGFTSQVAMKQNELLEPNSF
Chain of ETV6 (P41212 whole entry): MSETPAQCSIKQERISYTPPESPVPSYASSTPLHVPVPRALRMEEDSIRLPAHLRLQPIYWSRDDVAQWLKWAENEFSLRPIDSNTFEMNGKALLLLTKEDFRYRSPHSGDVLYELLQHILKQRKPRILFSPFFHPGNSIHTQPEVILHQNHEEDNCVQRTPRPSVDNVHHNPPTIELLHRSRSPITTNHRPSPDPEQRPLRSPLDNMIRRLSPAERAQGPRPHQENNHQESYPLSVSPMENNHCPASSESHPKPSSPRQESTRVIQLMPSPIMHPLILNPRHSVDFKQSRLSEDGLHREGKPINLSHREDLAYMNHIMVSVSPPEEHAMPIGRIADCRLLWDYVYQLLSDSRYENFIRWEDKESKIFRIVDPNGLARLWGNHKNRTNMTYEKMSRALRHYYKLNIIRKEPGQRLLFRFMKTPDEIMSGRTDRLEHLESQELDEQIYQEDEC

CTATCA
binding signal (FLI1): 1.1 fold enrichment (6-mer frequency, TF over GST control) | binding signal (ELK1): 1.06 fold enrichment (6-mer frequency, TF over GST control) | binding signal (GABPA): 1.1 fold enrichment (6-mer frequency, TF over GST control) | binding signal (ELF1): 1.05 fold enrichment (6-mer frequency, TF over GST control) | binding signal (SPI1): 1.01 fold enrichment (6-mer frequency, TF over GST control) | binding signal (SPIB): 1.05 fold enrichment (6-mer frequency, TF over GST control) | binding signal (ELK3): 1.11 fold enrichment (6-mer frequency, TF over GST control) | binding signal (FEV): 1.02 fold enrichment (6-mer frequency, TF over GST control) | binding signal (ETV5): 1.03 fold enrichment (6-mer frequency, TF over GST control) | binding signal (ELF4): 1.15 fold enrichment (6-mer frequency, TF over GST control) | binding signal (ETV1): 1 fold enrichment (6-mer frequency, TF over GST control) | binding signal (ERF): 1.06 fold enrichment (6-mer frequency, TF over GST control) | binding signal (ETV3L): 1.09 fold enrichment (6-mer frequency, TF over GST control) | binding signal (ETS2): 1.04 fold enrichment (6-mer frequency, TF over GST control) | binding signal (SPDEF): 1.07 fold enrichment (6-mer frequency, TF over GST control) | binding signal (ETV6): 1.03 fold enrichment (6-mer frequency, TF over GST control)
